Source: PubChem
Only a selection was taken, and hits are over-represented in it overall.
ERK EGF inh: EGF-driven ERK pathway inhibition; Potency, µM (titrated, usually from 11.5 µM), inactives show at the highest dose activity change, negative = inhibition, most hits filed as inhibitors; HEK293-V1b, EGF-stimulated phospho-ERK AlphaScreen; actives 0.41% (n = 130,000); AID 1454; active = well fitted inhibition curve with a large enough effect;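 note: plate controls were stimulated vehicle wells for no effect and unstimulated vehicle basal for full effect; nearly all actives have a fitted effect of over 55% in size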
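Cell line HEK293 (stable V1b), low serum overnight. Pretreatment: compound 30 min, 37C. EGF 25 nM, 5 min. Detection: SureFire AlphaScreen, 5 h RT. AC50 via standard Hill equation.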
* hit, by the source's call; [ ] = dose if it differs, or a comment. Potency is the fitted concentration of half-maximal effect.

SMILES | ERK EGF inh
COc1ccc(C(=O)Oc2cccc(Nc3ncnc4ccccc34)c2)cc1OC | 25µM*
Cc1ccnc(NC(c2cccnc2)c2ccc3cccnc3c2O)c1 (configuration not stated) | 3%
O=C(c1cnccn1)N1CCC2(CCCN(c3ccc(-c4ccccc4)cc3)C2)CC1 | -11%
Cc1ccc(C2NC(=NCc3ccccc3)Nc3nc(C)cc(=O)n32)cc1 (configuration not stated) | -6%[57.5 µM]
CC1=NN(c2cccc(C(=O)O)c2)C(=O)/C1=C\C=C\c1ccco1 | 2%
CC(=O)OC1COC(OC2C(O)C(C)OC(OC3C(OC4CCC5(C)C(CCC6(C)C5CC=C5C7CC(C)(C)CCC7(C(=O)O)CCC56C)C4(C)CO)OCC(O)C3O)C2O)C(O)C1OC(C)=O (configuration not stated) | 20µM*
CCn1c(Cl)c(C=O)s/c1=N\S(=O)(=O)c1ccccc1 | 18µM*
O=C(COc1ccccc1Cl)NC(=S)Nc1ccc(CN2CCOCC2)cc1 | -12%
COC(=O)c1ccccc1NC(=O)COC(=O)c1ccccc1N=Nc1ccc(N(C)C)cc1 | 14µM*
CCOc1ccc(-c2csc(/C(C#N)=C\c3ccc(O)c([N+](=O)[O-])c3)n2)cc1 | 13µM*
COc1ccc(Nc2oc(-c3ccccc3)nc2C#N)cc1 | -4%
COc1ccc(N2CCN(C(=O)Nc3ccccc3Cl)CC2)cc1 | -1%
O=c1cc(-c2ccc(O)c(O)c2)oc2cc(O)cc(O)c12 | -5%
O=C(CCCCl)NC(=S)Nc1ccc(CN2CCOCC2)cc1 | 7%[57.5 µM]
CCOC(=O)C12CC1/C(=N/O)c1ccccc1O2 (configuration not stated) | 12%
CCCCC/C=C\C\C=C/C=C/C=C/[C@@H](SCC(N)C(=O)NCC(=O)O)[C@@H](O)CCCC(=O)O (some centres not stated) | -14%
FC(F)(F)c1ccccc1-n1ccnc1 | 4%
O=C(/C=C/c1ccccc1)NC(=S)Nc1ccc(CN2CCOCC2)cc1 | -3%
CC(C)C[C@@H](CC(=O)N[C@@H](CCC(=O)O)CC(=O)O)NC(=O)[C@@H]1CNCC[C@H]1NC(=O)C[C@H](CCCN)NC(=O)C[C@H](CO)NC(=O)[C@@H]1CNCC[C@H]1N | -1%
COc1cc(C)c(NC(=S)Nc2cccc(Cl)c2)cc1OC | -4%
O=C(O)CCCNC(=O)c1cccc(C(=O)NCCCC(=O)O)n1 | 5%
CC1=C(C(=O)O)N2C(=O)[C@@H](NC(=O)[C@@H](N)c3ccc(O)cc3)[C@@H]2SC1 | 12%[25.7 µM]
C=C(C(C)=O)C(O)c1cccc(OC)c1 (configuration not stated) | -1%
COc1ccc(-n2ncc3c(N4CCN(Cc5ccccc5)CC4)ncnc32)cc1 | 32µM*
CNCCCCc1cnc(C)c2[nH]c3ccccc3c12 | -4%
SMILES | ERK EGF inh
C=CCC(C)(O)c1cccs1 (configuration not stated) | -5%
COCCOc1ccc(C(F)(F)F)cc1NC(=O)c1ccc(F)cc1 | -2%
Cc1ccccc1N=C/C=C1/C=C(c2ccccc2)OC(C)(C)O1 | 1%
COc1ccccc1-c1nccc(NCc2cccc(C)c2)n1 | 27%
Cn1nc(-c2ccccc2)c(N2CCCCC2)cc1=O | 6%
CCn1cnc2c(oc3ccccc32)c1=O | -3%
CC[C@H]1C2=C3C(CC[C@H]4C(OC)OC[C@](C)([C@@H]34)N(C(=O)OC(C)(C)C)C2)C(CO)C1CO (some centres not stated) | 5%
COc1ccc(C(=O)C[n+]2cccc(C)c2C)cc1[N+](=O)[O-] | -6%
CC1CN(C(=O)COC(=O)c2ccc(Cl)nc2)CC(C)O1 (configuration not stated) | 3%
Cc1cccc(CNc2ccnc(-c3cccc(NS(C)(=O)=O)c3)n2)c1 | 34%
CN(C)CCCN(C(=O)c1sc2ccccc2c1Cl)c1nc2ccc(F)cc2s1 | 0%
COC(=O)[C@@H](NC(=O)O[C@@H]1C(=O)c2ccc(OC)cc2O[C@H]1c1ccc2c(c1)OCO2)C(C)C | 13%
O=C(Nc1ccc(CN2CCOCC2)cc1)c1ccc(-c2ccc(Cl)cc2Cl)o1 | 25µM*
N#Cc1ccc(CN2CCCC3(CCN(C(=O)c4csnn4)CC3)C2)cc1 | -4%
Nc1nc(-c2ccc([N+](=O)[O-])cc2)c(C(=O)Nc2ccc(Cl)cc2)s1 | 10%[57.5 µM]
COC(=O)c1cccc(Nc2nc(-c3cccnc3)nc3ccccc23)c1 | -6%[57.5 µM]
C=CCC(C)(O)c1cccc(Br)c1 (configuration not stated) | -10%
S=C=Nc1cccc(NC(=S)NCCCCNC(=S)Nc2cccc(N=C=S)c2)c1 | -4%
CN(C)S(=O)(=O)c1cccc2c1C(=O)c1ccccc1C2=O | 1%
Cn1c(N=Nc2ccc(N3CCOCC3)cc2)[n+](C)c2ccccc21 | 16µM*
C(=N\Nc1nc2ccccc2[nH]1)/c1cccc2nccnc12 | -11%[57.5 µM]
CC(=O)O[C@@H]1CC2C(C)(C)C(=O)C=C[C@]2(C)C2CC[C@]3(C)C(=CC[C@H]3C3CO[C@@H](C(C)(C)O)[C@H](O)C3)[C@@]21C (some centres not stated) | -14%
C=C1C(=O)C=C2CN(C(=O)c3ccccc3)[C@@](Cc3ccc(F)cc3)(C(=O)OC)[C@@H]12 | 22µM*
O=C(Nc1ccc(S(=O)(=O)N2CCCC2)cc1)c1ccc(OCC2CCCO2)cc1 (configuration not stated) | -1%
COc1ccc2c(c1)C(=O)[C@H](OC(=O)Nc1cc(OC)c(OC)c(OC)c1)[C@@H](c1ccc(OC)c(Br)c1)O2 | 3%
SMILES | ERK EGF inh
CC(=O)Oc1ccc(/C=C/C(=O)CC2OC(Oc3cc(OC(C)=O)c4c(c3)O[C@@H](c3ccc(OC(C)=O)cc3)CC4=O)C(OC(C)=O)C(OC(C)=O)C2OC(C)=O)cc1 (some centres not stated) | -11%
C=CCC(O)(/C=C/c1ccccc1)c1ccccc1 (configuration not stated) | -2%
O=C(Nc1cccc(Br)c1)c1ccc(OC2CSC2)cc1 | 25µM*
COC(CNC(=O)C(C)n1nc(C)c2ccccc21)OC (configuration not stated) | 3%
CC1=CC(=O)c2ccccc2C1=O | -13%
CC(C)c1c(O)ccc2c1CCC1[C@@](C)(CO)CCC[C@@]21C (some centres not stated) | 12%
Cc1cc(C(C)(C)C)ccc1OCCCCN1CCCC1 | -4%
COc1ccc(C2c3c(ncn(CCCO)c3=N)Oc3ccc4ccccc4c32)cc1OC (configuration not stated) | -2%[57.5 µM]
CCCOc1ccc(/C=N/Nc2ccccc2[N+](=O)[O-])c(OCCC)c1 | 11µM*
CNCC(=O)N1CCN(c2ncc(C(F)(F)F)cc2Cl)CC1 | -1%
CC(C)C1/C(=N/O)CC(c2ccccc2)NC1c1ccccc1 (configuration not stated) | -11%[57.5 µM]
CC(=O)N1CCC2(CC1)CCN(C(=O)Nc1cccc(F)c1)CC2 | 0%
COc1ccc(/C=N/Nc2c(Cl)cc(Cl)cc2Cl)cc1CN1CCOCC1 | -12%
CN(C)c1ccc(N=Nc2ccccc2C(=O)OCC(=O)N(C)c2ccccc2)cc1 | 10µM*
O=C(c1ccco1)N1CCC2(CCN(Cc3ccccc3)CC2)CC1 | 3%
CN(C)CCOC(c1ccc(Cl)cc1)c1ccccn1 (configuration not stated) | 18%
